Screens as filed in PubChem BioAssay.
Myeloid diff MLP: compounds promoting myeloid differentiation; ER-HoxA9 myeloid progenitors, lysozyme-GFP differentiation, flow cytometry; calls only at 10 µM; 360,000 tested, 1% active; AID 624256;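 active = normalized GFP-positive differentiation at or above the plate's own cutoff, the solvent-only control mean plus 3 SD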;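 also: cells exposed to compound for four days before flow analysis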
GC-A act: GC-A (human) enzyme activation; P16066; HEK293 GC-A cells, cGMP TR-FRET, EC30 ANP; 0% at EC30 ANP, 100% saturating ANP; 370,000 tested, 0.14% active; activation, % at 10 µM; in the data active = activation above about 40%
Target sequence (P16066 whole entry, looked up): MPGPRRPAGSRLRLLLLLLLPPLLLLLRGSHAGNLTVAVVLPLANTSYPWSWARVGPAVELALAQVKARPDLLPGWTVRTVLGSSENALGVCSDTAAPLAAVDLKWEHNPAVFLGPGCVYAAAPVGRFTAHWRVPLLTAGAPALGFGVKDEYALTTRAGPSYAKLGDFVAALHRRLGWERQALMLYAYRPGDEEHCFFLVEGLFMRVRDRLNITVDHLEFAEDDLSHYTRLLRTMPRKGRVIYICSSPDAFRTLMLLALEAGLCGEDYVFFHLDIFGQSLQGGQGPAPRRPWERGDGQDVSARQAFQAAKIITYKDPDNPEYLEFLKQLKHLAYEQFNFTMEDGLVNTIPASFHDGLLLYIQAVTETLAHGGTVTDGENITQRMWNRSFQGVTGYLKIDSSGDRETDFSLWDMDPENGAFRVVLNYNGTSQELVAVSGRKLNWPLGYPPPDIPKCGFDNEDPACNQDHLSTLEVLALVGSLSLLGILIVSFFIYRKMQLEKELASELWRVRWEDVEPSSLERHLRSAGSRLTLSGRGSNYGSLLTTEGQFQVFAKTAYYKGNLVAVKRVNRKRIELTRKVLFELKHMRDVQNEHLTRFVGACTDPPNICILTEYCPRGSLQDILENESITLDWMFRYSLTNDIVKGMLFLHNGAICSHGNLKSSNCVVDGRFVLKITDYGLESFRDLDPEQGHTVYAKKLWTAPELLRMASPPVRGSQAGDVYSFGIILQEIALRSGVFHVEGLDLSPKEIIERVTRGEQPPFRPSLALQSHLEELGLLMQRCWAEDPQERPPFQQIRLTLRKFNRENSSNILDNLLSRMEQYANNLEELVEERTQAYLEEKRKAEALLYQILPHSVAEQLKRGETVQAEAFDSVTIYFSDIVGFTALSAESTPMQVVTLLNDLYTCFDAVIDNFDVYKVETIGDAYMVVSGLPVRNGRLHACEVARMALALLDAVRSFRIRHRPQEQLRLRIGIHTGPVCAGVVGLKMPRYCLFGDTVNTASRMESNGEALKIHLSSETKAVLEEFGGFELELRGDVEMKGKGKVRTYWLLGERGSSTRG
Exocytosis inh: lytic granule exocytosis inhibition. TALL-104 LAMP-1 surface exposure, flow cytometry; cells stimulated with thapsigargin and PMA. inhibition, % at 10 µM. 360,000 tested, 0.66% active. AID 651702;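 active = inhibition above about 55%, limit read from the data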
NPR2 activator: GC-B (human) receptor activation; 370,000 tested, 0.11% active; HEK293-GC-B cells, CNP EC30, cGMP TR-FRET; 0% at EC30 CNP, 100% saturating CNP; AID 1920062; activation, % at 10 µM;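 active = activation at 10 µM reaching about 35% in either raw or pattern-adjusted values, limit read from the data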
Myeloid diff: promotes myeloid progenitor differentiation; shares compounds with Myeloid diff MLP; ER-HoxA9 myeloid progenitors, GFP/Mac1 double-positive flow; calls only; 2,300 tested, 2% active;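 active = share of green or green-and-red cells above 9 and 9% in run 1 or 4 and 3% in run 2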
GFP autofluor: flagged as fluorescent in myeloid differentiation counter-screen; shares compounds with Myeloid diff MLP; ER-HoxA9 myeloid progenitors, no estrogen, GFP autofluorescence flow cytometry; vehicle wells 0%, positive control 100%; fluorescence response, % (no concentration beside the values); 2,300 tested, 7.4% active;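 active = over 5% cells positive for green fluorescent reporter, or over 2% positive for both it and APC stain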
Hits are given with their value; - = inactive; ? = inconclusive; . = no result shown; + = active, no number. Most compounds without a hit are left out; they make up all but 1.8% or so of the library.

SMILES	Myeloid diff MLP	GC-A act	Exocytosis inh	NPR2 activator	Myeloid diff	GFP autofluor
O=C(O)CCNC(=O)/C(=C\C=C\c1ccccc1)NC(=O)c1ccccc1	-	-	-	-	-	-
CCOc1ccc(OCCN2C(=O)c3ccccc3C2=O)cc1	-	-	-	-	.	.
C[C@H](O)[C@@H]1CN2CCc3ccc(-c4ccc5c(c4)OCO5)cc3[C@@H]2C[C@@H]1N(C)C(=O)Nc1ccccc1	.	-	.	-	.	.
Cc1ccc(Nc2c(-c3ccccn3)nc3cc(C)ccn23)cc1	-	-	-	-	-	-
COc1ccc(NC(=O)c2ccc([N+](=O)[O-])s2)c([N+](=O)[O-])c1	-	-	-	-	-	-
CS(=O)(=O)Nc1cccc(C2=NN(S(=O)(=O)c3ccccc3)C(c3ccco3)C2)c1 (stereo not given)	-	-	-	-	.	.
CC(C)C1Cc2c(sc(NC(=S)NC(=O)c3ccccc3)c2C#N)CO1 (stereo not given)	-	-	-	-	.	.
Cc1nc(C)c(/C(O)=C/c2nc3ccccc3oc2=O)s1	+	-	-	-	-	-
COc1ccc(Nc2ccnc3ccccc23)cc1	-	-	-	-	.	.
Clc1ccc(-c2cnc3cccnn23)cc1	-	-	-	-	.	.
CCC(C(=O)Nc1sc(C(N)=O)c(C)c1C(=O)OC)c1ccccc1 (stereo not given)	-	-	-	-	-	-
COc1ccc(OC)c(S(=O)(=O)NC(=O)C2(C)CCN2C(=O)Cc2ccc(Cl)cc2Cl)c1 (stereo not given)	-	-	-	-	.	.
Cc1cccc(Oc2cc([N+](=O)[O-])cc3c2C(=O)Nc2ccccc2O3)c1	-	-	-	-	.	.
CCOC(=O)C1=CCN(S(=O)(=O)c2ccc(C)cc2)[C@H]1c1ccccc1Cl	-	-	-	-	.	.
CCOc1ccc(/C=N/NC(=O)c2ccccc2Cl)cc1CN1CC2CC(C1)c1cccc(=O)n1C2 (stereo not given)	-	-	-	-	-	-
c1ccc(COc2ccc(OCCn3cncn3)cc2)cc1	-	-	-	-	-	-
COc1ccc(Cn2c(C)nc3c(c2=O)c2nc4ccccc4nc2n3Cc2ccco2)cc1	-	-	-	-	-	-
Oc1ccc2ccccc2c1C=Nn1c(-c2n[nH]c3c2CCC3)n[nH]c1=S	.	-	.	-	.	.
Cc1c(N=C2NC(=O)C(CC(=O)Nc3ccccc3)S2)c(=O)n(-c2ccccc2)n1C (stereo not given)	-	-	-	-	.	.
COc1ccc(CNC(=O)c2cccc3c(-c4cccnc4)coc23)cc1OC	-	-	-	-	-	-
CCn1c(-c2ccccc2Cl)nn(CC(=O)Nc2cc(Cl)ccc2Cl)c1=S	-	-	-	-	-	-
Cc1cccc(-c2sc(Nc3ccccc3)n[n+]2-c2ccc(F)cc2)c1	-	-	-	-	.	.
O=C(O)COc1ccccc1C=NNc1ccc([N+](=O)[O-])cc1S(=O)(=O)Nc1ccc(Cl)cc1	-	-	-	-	.	.
COc1ccc(OCC(=O)OCCN2C(=O)c3ccccc3C2=O)cc1	+	-	-	-	-	-
COC(=O)[C@]12C[C@H](CC(=O)NCC3CCCCC3)C(=O)N(Cc3cccc4ccccc34)C1=C[C@H](COCc1ccccc1)O[C@@H]2C	.	-	.	-	.	.
SMILES	Myeloid diff MLP	GC-A act	Exocytosis inh	NPR2 activator	Myeloid diff	GFP autofluor
O=C(NCCCn1ccnc1)NC(C(F)(F)F)C(F)(F)F	-	-	-	-	-	-
COCCCn1c(SCc2cccc(C(F)(F)F)c2)nc2cc(OC)c(OC)cc2c1=N	-	-	-	-	.	.
CCN1C(=O)[C@@H]2[C@@H](c3ccc(-c4cccc(Cl)c4)c(OC)c3)N3CCCC[C@@]3(C(=O)OC)[C@@H]2C1=O	+	-	-	-	-	-
CC(=O)/C=C(\C)Nc1ccccc1O	-	-	-	-	.	.
Cc1cccc(/C=N/NC(=O)c2ccc(NC(=O)c3ccc(Cl)cc3)cc2)n1	+	-	-	-	-	-
CCCn1cnc2c(Sc3c([N+](=O)[O-])ncn3C)nc(N)nc21	-	-	-	-	.	.
O=C(O)CCC(=O)NNC(=O)c1ccc(-c2ccccc2)cc1	-	-	-	-	-	-
CCN(Cc1nc2cc(Cl)ccc2c(=O)[nH]1)C(=O)c1cc2c(s1)CCCCC2	-	-	-	-	-	-
CCc1ccc(NC2CC(=O)N(c3ccc(OC)cc3OC)C2=O)cc1 (stereo not given)	-	-	-	-	-	-
O=C(N/N=C/c1ccc(-c2cccc([N+](=O)[O-])c2)o1)[C@H]1C[C@@H]1c1ccccc1	-	-	-	-	.	.
COc1cc2c(=O)n(Cc3ccccc3)c(=O)n(CC(=O)NCCc3ccccc3)c2cc1OC	+	-	-	-	-	-
CCOC(=O)N1CCC(N2CCN(S(=O)(=O)c3ccc(OC)cc3)CC2)CC1	-	-	-	-	-	3.5
O=C1c2ccccc2NC(c2ccc(F)cc2)N1Cc1ccco1 (stereo not given)	-	-	-	-	-	-
Cc1cccc(CNc2ncnc3ccc(-c4cccnc4)cc23)c1	+	-	-	-	-	-
O=S(=O)(NCc1ccncc1)c1ccc(F)c(F)c1	-	-	-	-	-	-
CC(c1c[nH]c2ccccc12)c1c[nH]c2ccc(Br)cc12 (stereo not given)	.	-	.	-	.	.
Cc1cccc(CCNc2nc3ccccc3n3nnnc23)c1	+	-	-	-	-	-
NC(=NCc1ccccc1)NC(=O)OCc1ccccc1	.	-	.	-	.	.
O=C(c1ccc(S(=O)(=O)N2CCCCC2)cc1)N1CCN(CCN2C(=O)c3cccc4cccc(c34)C2=O)CC1	+	-	-	-	-	-
Cc1c(C(=O)OC(C)C)[nH]c2c1C(=O)CC(C)(C)C2	+	-	-	-	-	-
CCOc1ccc2nc(NC(=O)c3cccc(N4C(=O)CCC4=O)c3)sc2c1	-	-	-	-	.	.
COc1ccc(Cn2c(C3CC3)nc3ccc(NC(=O)c4cccnc4)cc3c2=O)cc1	+	.	-	.	-	14
CC(C)C1C(=O)N(Cc2cn(CC3CCCCC3)nn2)CCS(=O)(=O)N1Cc1ccc(-c2ccc(F)cc2)cc1 (stereo not given)	-	-	-	-	-	-
CC(=O)c1cc(-c2cc(C(F)(F)F)cc(C(F)(F)F)c2)c(=O)n2c1CCC2	.	-	.	-	.	.
CC1(C)CC(=O)C=C(C#CC2(O)CCCCC2)C1	?	-	-	-	-	-
COC(=O)C1=C(C)N=c2s/c(=C/c3ccoc3)c(=O)n2C1c1ccccc1 (stereo not given)	-	.	-	.	.	.
